High-throughput results (PubChem BioAssay)
The entries come from a sample that favours hits as a whole.
TTR transcr act: TTR transcription activators in neuroblastoma reporter cells, primary screen, cell-based, luminescence, SH-SY5Y, TTR promoter Gaussia luciferase; 100% = recombinant luciferase protein wells; activation, % at 16.7 µM; actives 1.3% (n = 92,000);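 active means activation above the mean of all tested compounds plus 3 SD, cut at about 9.5% in these data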;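 further: cells exposed to compounds for one day before reading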
Each line names hits and unclear results; the compound was inactive in the other large screens.

Cc1cccc(N2O[C@H]3C=C[C@@H]2C3)n1	none
COC(=O)CC[C@@H](/C=C/C(=O)OC(C)(C)C)Sc1ccc(C(C)(C)C)cc1	none
CCN(CC)S(=O)(=O)c1ccc(NS(=O)(=O)c2cccc(C)c2)cc1	TTR transcr act 10.0
O=C(Nc1cccc(F)c1)OCCN1CCCC12CCC(c1ccccc1)CC2 (stereo not given)	none
O=C(NCc1cccc(C(F)(F)F)c1)O[C@H]1CC[C@@]23CCCN2C(=O)CCC[C@H]3C1	none
FC(F)(F)Oc1cccc(Cn2ccc3ccc(-c4ccc5ccn(Cc6ccccc6)c5c4)cc32)c1	none
Cc1ccc(S(=O)(=O)N2C[C@@H](C)[C@]3(C2)[C@H](O)[C@H](OC(=O)NCc2ccccc2F)C[C@H]2C(=O)N(c4ccccc4)C(=O)[C@H]23)cc1	none
CCn1c(NCc2ccc3c(c2)OCO3)nc2ccccc21	none
CCn1c(SCC(=O)Nc2cccc(OC)c2)nnc1-c1ccc(Cl)cc1	none
CCCCNC(=O)c1nc(-c2cccnc2)oc1-c1ccc(OC(F)(F)F)cc1	none
CCOC(=O)C1C(=O)CC(C)(O)C(C(=O)OCC)C1c1ccc(SC)cc1 (stereo not given)	none
CN(CC(=O)N1CCCCCC1)S(=O)(=O)c1ccc(Br)s1	none
C/C=C\C(=O)Nc1cccc(C2=NOC3(C2)C[C@@H](C(N)=O)N(C(=O)C2(C)CC2)C3)c1 (stereo not given in full)	none
COc1cc(-n2c(-c3ccccc3)n[nH]c2=S)c(OC)cc1Cl	none
CC(C)[C@H](NC(=O)N1c2ccccc2NC(=O)[C@@H]1C(C)C)C(=O)N[C@@H](C(=O)O)c1ccccc1	TTR transcr act 27.4
COc1ccc(C2c3c(ccc4ccccc34)Oc3ncn4nc(CO/N=C/c5ccccc5)nc4c32)cc1 (stereo not given)	TTR transcr act 11.9
COc1cc(C)ccc1OCc1cc(C(=O)N2CCCCCCC2)no1	none
N#Cc1cc(-c2cccc(Cl)c2)c[nH]c1=O	TTR transcr act 12.9
CN(C(=O)CSc1ncnc2c(-c3cccs3)nsc12)C1CCCCC1	none
COc1cc(OC)cc(C(=O)N2CCN(C3CCCCC3)CC2)c1	none
CCN(c1ccccc1)S(=O)(=O)c1ccc(C(=O)NCCc2ccc(S(N)(=O)=O)cc2)cc1	none
Cc1noc(C)c1S(=O)(=O)N(C)C[C@H]1Oc2c(NC(=O)C3CCCCC3)cccc2C(=O)N([C@H](C)CO)C[C@@H]1C	none
CCNc1nc(N)c([N+](=O)[O-])c(Nc2cccc(Cl)c2)n1	none
O=C(Nc1ccccc1N1CCN(C(=O)c2ccc(Cl)cc2)CC1)c1ccc2c(c1)OCO2	TTR transcr act 10.1
Cc1ccccc1NC(=O)OCCN1CCCC12CCC(c1ccccc1)CC2 (stereo not given)	none
O=S1(=O)c2c(NCc3ccco3)cccc2Oc2ccccc2CN1Cc1cn(Cc2ccc(Cl)cc2)nn1	none
CCc1n[nH]c(=S)n1/N=C/c1c(O)ccc2ccccc12	none
CCCCCCCCN1C(=O)[C@H](CC(=O)NCc2ccc(OC)c(OC)c2)C[C@@]2(C(=O)OC)CC(C)(C)CC=C12	none
CCn1c(SCC(=O)Nc2ccc(N(C)C)cc2)nnc1-c1cccc(C)c1	TTR transcr act 28.2
COc1ccccc1CNC(=O)c1ccc2c(=O)n(CC3CCCO3)c(=S)[nH]c2c1 (stereo not given)	none
Clc1ccc(OCCOc2ccc(Br)nc2Br)c(Cl)c1	none
CCCCC(=O)NCCNc1nc2c(c(=O)n(C)c(=O)n2C)n1Cc1ccc(F)cc1	TTR transcr act 13.8
C/C=C\C=C/C(=O)Nc1cccc(C2=NOC3(C2)C[C@@H](C(N)=O)N(C(=O)C2(C)CC2)C3)c1 (stereo not given in full)	TTR transcr act 10.8
C[C@H]1C2CC(OC(=O)NCc3ccc(Cl)cc3)C(C2)[C@H]2CCCCN21 (stereo not given in full)	none
C[C@H]1[C@@H](OC(=O)NCc2ccccc2)CC[C@@]23CCCN2C(=O)CCC[C@@H]13	none
O=S1(=O)c2ccc(N3CCC[C@@H]3CO)cc2O[C@@H]2CCN1C2	none
Cc1nn(C(C)C)c(C)c1CN1CCCC(C(=O)c2cccc(OC(C)C)c2)C1 (stereo not given)	none
CCN1C(=NCCCOC(C)C)N[C@@H](c2ccccc2)[C@H](C(=O)OC)[C@H]1C	TTR transcr act 11.6
CC1(C)CC(=O)C(C=NCCN2CCN(C(=O)c3ccccc3)CC2)=C(O)C1	none
CCn1c(SCC(=O)Nc2nc(-c3ccccc3)cs2)nnc1-c1ccccc1O	none
COc1ccc(-n2nc(C(=O)NCC(=O)NCCCN3CCN(C)CC3)c3ccccc3c2=O)cc1	none
CCC[C@H]1[C@@H](OC(=O)NC2CCC2)CC[C@@]23CCCN2C(=O)CCC[C@@H]13	none
O=C(NCc1ccccc1)c1ccc(C(=O)NCc2ccccc2)cc1	none
O=C(NCCc1c[nH]c2ccccc12)OCc1cn(-c2cccc(Cl)c2)nn1	none
O=C(c1ccc(NC(=O)C2(c3ccccc3)CCOCC2)cc1)N1CCOCC1	TTR transcr act 23.6
CCn1nc(NS(=O)(=O)c2ccc(NC(C)=O)cc2)c2cc3ccccc3nc21	none
CCCCNS(=O)(=O)/C=C/c1ccccc1CCNC(=O)OC(C)(C)C	none
